Where “and” joins values, the source holds several entries; their conditions need not be identical. Identical values can stand only once. Values without a mark were called inactive. The call rests on the fitted dose curve.
Potency means the concentration at half of the fitted maximal effect.

Chain of Glucocorticoid receptor (Homo sapiens) (P04150 whole entry, looked up): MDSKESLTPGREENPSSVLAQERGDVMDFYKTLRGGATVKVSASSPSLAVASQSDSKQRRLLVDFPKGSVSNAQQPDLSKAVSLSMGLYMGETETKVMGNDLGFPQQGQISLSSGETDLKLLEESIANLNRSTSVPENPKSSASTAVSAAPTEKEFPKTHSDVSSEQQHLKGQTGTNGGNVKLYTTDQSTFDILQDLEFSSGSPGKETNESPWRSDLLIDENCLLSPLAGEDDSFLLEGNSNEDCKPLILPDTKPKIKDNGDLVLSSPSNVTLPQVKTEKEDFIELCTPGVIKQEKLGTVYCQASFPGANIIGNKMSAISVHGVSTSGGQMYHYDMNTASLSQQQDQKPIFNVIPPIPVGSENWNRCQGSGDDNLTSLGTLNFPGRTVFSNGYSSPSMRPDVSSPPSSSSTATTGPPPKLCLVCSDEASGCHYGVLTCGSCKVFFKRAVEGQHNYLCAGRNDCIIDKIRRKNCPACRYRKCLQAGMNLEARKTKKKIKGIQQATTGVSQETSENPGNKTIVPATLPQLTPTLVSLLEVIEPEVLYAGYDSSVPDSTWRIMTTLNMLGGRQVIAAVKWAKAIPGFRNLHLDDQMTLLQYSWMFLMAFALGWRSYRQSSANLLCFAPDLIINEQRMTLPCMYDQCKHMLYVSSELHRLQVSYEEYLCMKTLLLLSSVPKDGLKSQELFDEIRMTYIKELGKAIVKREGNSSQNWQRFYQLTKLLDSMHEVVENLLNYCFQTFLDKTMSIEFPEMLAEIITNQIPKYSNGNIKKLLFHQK

The target of this test is Glucocorticoid receptor (Homo sapiens) (UniProt P04150). Briefly: GR-EFC Redistribution (AID 451). The following applies: CHO-K1 GR-EFC translocation, beta-gal luminescence, 2 h. The text has this:
NIH Molecular Libraries Screening Centers Network [MLSCN]
NIH Chemical Genomics Center [NCGC]
The glucocorticoid receptor (GR) is a cytoplasmic receptor that belongs to the nuclear receptor family of ligand-dependent transcription factors. Upon glucocorticoid binding to its receptor, the glucocorticoid-GR complex translocates into the nucleus, where it binds as a dimer to specific DNA sequences (glucocorticoid response elements), enhancing or suppressing transcription of a wide variety of glucocorticoid-responsive genes. In addition to their important roles in normal physiology and metabolism, glucocorticoids are administered exogenously as treatments for a wide variety of allergic, autoimmune, and neoplastic conditions. Identification of compounds that modulate aspects of GR signalling would be useful in dissecting glucocorticoid response pathways as well as developing GR modulators with more targeted clinical effects.
Traditionally, GR modulators have been identified using receptor binding or direct transactivation assays. However, assays for glucocorticoid-dependent nuclear translocation can also be used to screen for compounds affecting GR signaling.
Immunocytochemical staining has been used to assay for GR translocation, but is not suitable for high throughout screening due to the multiple reagent addition and wash steps required. Recently, a novel cell-based GR assay in Enzyme Fragment Complementation (EFC) format was developed by DiscoveRx (Fremont, CA). The assay uses EFC of b-galactosidase (b-gal) as an indicator of GR-translocation in engineered CHO-K1 biosensor cells. The enzyme acceptor (EA) fragment of b-gal resides in the nucleus , as designed through the use of a proprietary set of sequence additions and modifications. The small peptide enzyme donor (ED) fragment of b-gal is fused directly to the C-terminus of GR, and is localized in the cytoplasm is the absence of receptor signaling. Upon binding to a GR ligand, the complex translocates to the nucleus, where intact enzyme activity is restored by complementation and b-gal activity is detected. We optimized this GR-EFC assay in homogenous 1536-well plate assay format for high throughput screening.
NCGC Assay Protocol Summary:
CHO-K1 cells stably expressing NLS-enzyme acceptor fragment (EA) of b-gal and GR-enzyme donor (ED) fragment of b-gal were maintained in F12 medium (Invitrogen, Carlsbad, CA) at 37 Celsius degrees under a humidified atmosphere containing 5% CO2 and 95% air. The medium contained 10% FBS, 2 mM L-glutamine, 50 U/ml penicillin 50 ug/ml streptomycin, and 250 ug/ml hygromycin and 500 ug/ml G418 (Invitrogen).
GR-translocation was measured beta-gal enzyme activity using the PathHunter Detection Kit containing cell membrane permeablizing reagent and beta-gal substrate (DiscoveRx, Fremont, CA). All compounds were screened as titrations from 0.6 nM to 46 uM final concentration. The assay was performed in 1536-well format as follows:
5 uL cell suspension (1,000 cells)/well
Incubation at 37 Celsius degrees for two hours
1.25 uL 1X detection buffer from the kit supplied by DiscoveRx
Incubation at room temperature for one hour
Read plate in luminescence mode in ViewLux plate reader (PerkinElmer)
Keywords: NIH Roadmap, MLSCN, MLI, MLSMR, GR-EFC, GREFC, qHTS, NCGC
In the case of `NS(=O)(=O)c1ccc(C(=O)O)cc1`, the Potency was greater than 9.22 µM.
The value for `CC(C)=CCC/C(C)=C/CO` was greater than 9.22 µM.
The value for `CCOC(=O)[C@H](CCc1ccccc1)N[C@@H](C)C(=O)N1CCC[C@H]1C(=O)O` was greater than 20.6 µM.
For the compound `O=C(O)c1ccccc1C(=O)Nc1ccc(S(=O)(=O)Nc2nccs2)cc1`, the Potency is greater than 20.6 µM.
The value for `CCN(CC)CCc1nc(-c2ccccc2)no1` was greater than 20.6 µM; that for `NC(=O)CC[C@@H](N)C(=O)O` was greater than 46 µM.
As for `CCc1cccc(CC)c1NC(=O)CN(CC(=O)O)CC(=O)O`, the Potency was greater than 20.6 µM.
Turning to `Cc1cc(NC(=O)C2=C(O)c3ccccc3S(=O)(=O)N2C)no1`, the Potency was greater than 20.6 µM.
The value for `COc1ccc(NS(=O)(=O)c2ccc(N)cc2)nn1` was greater than 20.6 µM.
In the case of `CC(=O)NS(=O)(=O)c1ccc(N)cc1`, the Potency is greater than 20.6 µM.
The value for `CN/C(=C\[N+](=O)[O-])NCCSCc1csc(CN(C)C)n1` was greater than 20.6 µM.
The value for `NC(N)=NS(=O)(=O)c1ccc(N)cc1` was greater than 20.6 µM; that for `C[N+](C)(C)CC[N+]1(C)Cc2c(Cl)c(Cl)c(Cl)c(Cl)c2C1` was greater than 46 µM.
The value for `Cc1c(NC(=O)c2cccnc2)c(=O)n(-c2ccccc2)n1C` was greater than 20.6 µM.
In the case of `O=C1c2ccccc2S(=O)(=O)N1CCCCN1CCN(c2ncccn2)CC1`, the Potency was greater than 46 µM.
The value for `CN(C(=O)c1c(O)c2ccccc2n(C)c1=O)c1ccccc1` was greater than 46 µM.
The value for `CN1C(C)(C)CCCC1(C)C` was > 46 µM and > 20.6 µM.
The value for `NS(=O)(=O)c1cc2c(cc1C(F)(F)F)NCNS2(=O)=O` was greater than 20.6 µM; that for `CCN(CC)CCOC(=O)C(c1ccccc1)c1ccccc1` was greater than 20.6 µM; that for `Cc1c(NC(C)C)c(=O)n(-c2ccccc2)n1C` was greater than 20.6 µM.
As to `CC(=O)SC[C@@H](Cc1ccccc1)C(=O)NCC(=O)OCc1ccccc1`, the Potency is greater than 20.6 µM.
The value for `COc1ccc2cc(CCC(C)=O)ccc2c1` was greater than 20.6 µM; that for `C[C@@H](N)C(=O)O` was greater than 46 µM; that for `Cn1c([N+](=O)[O-])cnc1COC(N)=O` was greater than 20.6 µM.
In the case of `Cc1cccc(Nc2ccccc2C(=O)O)c1C`, the Potency was greater than 20.6 µM.
The value for `CCCNC(C)(C)COC(=O)c1ccccc1` was greater than 20.6 µM; that for `Cc1c(N(C)C)c(=O)n(-c2ccccc2)n1C` was greater than 20.6 µM.
The value for `C[C@@H]1CCC[C@H](C)N1` was greater than 20.6 µM; that for `O=C(O)c1ccccc1OP(=O)(O)O` was greater than 20.6 µM; that for `Cc1cc(C)nc(NS(=O)(=O)c2ccc(N)cc2)n1` was greater than 20.6 µM.
The value for `CCCCOC(=O)c1ccc(N)cc1` was greater than 20.6 µM; that for `NC(N)=NCCN1CCCCCCC1` was greater than 20.6 µM.
